Assay in all cases: Primary qHTS to identify gynecologic anti-cancer compounds using libraries of approved drugs and bioactive compounds (AID 1345084); further: nearly all actives have a fitted effect of over 55% in size
Common to all, as to settings: Gynecologic cancer cell panel viability, ATPlite luminescence, 48 h; series mostly up to 57.5 µM
A general note: Quantitative high-throughput screening tests each substance at several concentrations.

One assay relates to PA-1. The gist of the method: (§1)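 48 h compound exposure at 37 C, 5% CO2; five-point qHTS. ATPlite luminescence readout of cell ATP.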
The test system of a further assay is Tov-21-G. The gist of the method:
as §1

The subject of the next assay is Tov112D. In a few lines:
as §1

Results filed as inconclusive are left out. Unmarked numbers belong to inactive results. Activity calls are given as the source filed them. The call rests on the fitted dose curve; in most records, active means well fitted cell-killing curve with a large enough effect; inconclusive means small, poorly fitted or top-dose-only effect, or effect the other way; inactive means flat fitted curve, though single readings scatter.
On the % scale 0 is the no-effect control and ±100 the full control effect.

Consider `CC1(C)CC[C@]2(C(=O)O)CC[C@]3(C)C(=CCC4[C@@]5(C)C[C@@H](O)[C@H](O)[C@@](C)(CO)C5[C@H](O)C[C@]43C)[C@@H]2C1` (some centres undefined), for which the Potency entry in the assay on PA-1, with Tov-21-G and in the assay with Tov112D was “inactive” in each case.

For the compound `CC(C)c1ccc2c(c1)C(O)CC1C(C)(CO)CCCC21C` (centres undefined), the Potency result in the assay with PA-1, in the assay on Tov-21-G and in the assay on Tov112D was “inactive” each time.

For `CC1CCCCCCCc2cc(O)cc(O)c2C(=O)O1` (centres undefined), the Potency result in the assay on PA-1, in the assay with Tov-21-G and with Tov112D was “inactive” each time.

On to `CC1(C)C=Cc2c(ccc3c2N=C2C(C)(C)[C@@H]4C[C@]56CCCN5C(=O)[C@@]4(C[C@]23O)NC6=O)O1`, for which the Potency result in the assay on PA-1, with Tov-21-G and in the assay on Tov112D was “inactive” throughout.

Regarding `COc1ccc(C2(O)c3c(ccc4c3OC(C)(CCC=C(C)C)C=C4)NC(=O)C2OC)cc1` (centres undefined), the Potency result in the assay on PA-1, with Tov-21-G and in the assay with Tov112D was “inactive” each time.

As to `COc1cc(O)c2c(c1Cl)CC(C)OC2=O` (centres undefined), the Potency entry in the assay on PA-1, with Tov-21-G and in the assay on Tov112D was “inactive” each time.

Take `COc1cc(C2Oc3c(OC)cc(CCCO)cc3C2CO)ccc1O` (centres undefined): the Potency result with PA-1, with Tov-21-G and in the assay with Tov112D was “inactive” in each case.

Consider `NC(=O)c1ccc(F)c2c1C[C@@H](N(C1CCC1)C1CCC1)CO2`, for which the Potency result in the assay on PA-1, with Tov-21-G and in the assay with Tov112D was “inactive” in each case.

Consider `CC1=CC(=O)CC(C)(C)[C@@]1(O)/C=C/C(C)O[C@@H]1O[C@H](CO)[C@@H](O)[C@H](O)[C@H]1O` (some centres undefined), for which the Potency result with PA-1, with Tov-21-G and with Tov112D was “inactive” throughout.

On to `CCOc1ncc(S(=O)(=O)N2CCN(CC)CC2)cc1-c1nc2c(CC)n(CCOC)nc2c(=O)[nH]1`, for which the Potency result with PA-1, in the assay on Tov-21-G and with Tov112D was “inactive” in each case.

For the compound `O=C(O)c1ccnc2cc(-c3nc4ccccc4n3CCN3CCCCC3)sc12`, the Potency entry in the assay with PA-1, in the assay with Tov-21-G and with Tov112D was “inactive” each time.

In the case of `CCc1nn(CCO)c(CC)c1Oc1cc(C#N)cc(C#N)c1`, the Potency entry in the assay on PA-1, with Tov-21-G and with Tov112D was “inactive” in each case.

With `C[C@]1(O)CC[C@@H]2C(C(=O)O)=CO[C@@H](O[C@@H]3O[C@H](CO)[C@@H](O)[C@H](O)[C@H]3O)[C@@H]21`, the Potency entry in the assay with PA-1, in the assay on Tov-21-G and in the assay on Tov112D was “inactive” in each case.

In the case of `O=C(COCC(=O)N1CCN(C(c2ccccc2)c2ccccc2)CC1)Nc1ccc(Cl)cc1C(=O)O`, the Potency result in the assay on PA-1, in the assay on Tov-21-G and with Tov112D was “inactive” throughout.

`CCOc1ccc(-c2cc(NC(=O)c3c(F)cccc3F)c(C(=O)O)s2)cc1`: the Potency entry with PA-1, with Tov-21-G and in the assay with Tov112D was “inactive” in each case.

Turning to `COC1OC(=O)C2=C1C1(C)CCCC(C)(C)C1CC2O` (centres undefined), the Potency entry in the assay on PA-1, in the assay with Tov-21-G and with Tov112D was “inactive” in each case.

For the compound `C[C@]12CC/C(=N\OCC(=O)O)C=C1CC[C@@H]1[C@@H]2[C@@H](O)C[C@@]2(C)[C@H]1CC[C@]2(O)C(=O)CO`, the Potency result with PA-1, with Tov-21-G and in the assay with Tov112D was “inactive” in each case.

As to `O=C(/C=C/N1C[C@@H]2C[C@@H]1CN2c1ccccn1)c1ccccc1O`, the Potency entry in the assay on PA-1, in the assay on Tov-21-G and with Tov112D was “inactive” throughout.

On to `CC(C)=CCC/C(C)=C/CO[C@@H]1O[C@H](CO[C@@H]2O[C@@H](CO)[C@H](O)[C@H]2O)[C@@H](O)[C@H](O)[C@H]1O`, for which the Potency result in the assay on PA-1, in the assay on Tov-21-G and in the assay with Tov112D was “inactive” each time.

Turning to `NC(=O)NCCCC(NC(=O)Cc1ccccc1)C(=O)O` (centres undefined), the Potency result with PA-1, with Tov-21-G and in the assay on Tov112D was “inactive” in each case.

For the compound `CSCC1OC(n2cnc3c(N)ncnc32)C(O)C1O` (centres undefined), the Potency entry with PA-1, with Tov-21-G and in the assay with Tov112D was “inactive” in each case.

Consider `C/C=C(\C)C(=O)OC[C@H]1O[C@H](O[C@H]2O[C@H](CO)[C@@H](O)[C@H](O)[C@H]2O[C@@H]2O[C@H](CO)[C@@H](O)[C@H](O)[C@H]2O)[C@H](O[C@@H]2O[C@H](CO)[C@@H](O)[C@H](O)[C@H]2O)[C@@H](O)[C@@H]1O`, for which the Potency result with PA-1, with Tov-21-G and in the assay on Tov112D was “inactive” each time.

For the compound `CCOC(=O)CSc1nc2c(sc3ccccc32)c(=O)n1CCCN1CCCC1`, the Potency entry in the assay with PA-1, with Tov-21-G and in the assay with Tov112D was “inactive” throughout.

Regarding `O=C(/C=C/c1ccc(O)cc1)O[C@@H]1C[C@@](O)(C(=O)O)C[C@@H](O)[C@@H]1O`, the Potency entry in the assay with PA-1, with Tov-21-G and in the assay on Tov112D was “inactive” in each case.

Turning to `CCN1CCN(C(=O)N[C@@H](C(=O)N[C@@H]2C(=O)N3[C@@H]2SC(C)(C)[C@@H]3C(=O)O)c2ccccc2)C(=O)C1=O`, the Potency result in the assay with PA-1, in the assay on Tov-21-G and with Tov112D was “inactive” in each case.

On to `C/C=C/C=C/[C@@H]1O[C@](O)([C@H](CC)C(=O)NC/C=C/C=C(\C)[C@@H](OC)[C@@H](C)[C@@H]2O[C@H](/C=C/C=C/C=C(\C)C(=O)c3c(O)ccn(C)c3=O)[C@H](O)[C@@H]2O)[C@H](O)[C@H](O)C1(C)C`, for which the activity change, negative = cytotoxicity with PA-1 is -1.69% [at 11.6 µM]; in the assay with Tov-21-G, -0.814% [at 11.6 µM]; in the assay on Tov112D, -0.13% [at 11.6 µM].

For the compound `CCOC(=O)COc1ccc2c(c1)C[C@@H](NC[C@H](O)c1cccc(Cl)c1)CC2`, the Potency entry in the assay on PA-1, in the assay on Tov-21-G and in the assay on Tov112D was “inactive” throughout.

`NC(=O)[C@@H]1CC[C@H](c2ccc(OCc3ccccc3F)cc2)N1`: the Potency entry with PA-1 and with Tov112D was “inactive” in each case.

Regarding `C=C1CC[C@H]2[C@@](C)(CCC(OC3OC(CO)C(O)C(O)C3O)[C@@]2(C)CO)C1C(=O)CC1=CCOC1=O` (some centres undefined), the Potency entry with PA-1, with Tov-21-G and in the assay on Tov112D was “inactive” in each case.

In the case of `C[C@@H]1O[C@@H](O[C@H]2[C@H](O)[C@@H](O)[C@H](OC(=O)[C@]34CCC(C)(C)C[C@H]3C3=CCC5[C@@]6(C)CC[C@H](O[C@@H]7O[C@H](C(=O)O)[C@@H](O)[C@H](O)[C@H]7O)C(C)(C)C6CC[C@@]5(C)[C@]3(C)CC4)O[C@@H]2CO)[C@H](O)[C@H](O)[C@H]1O` (some centres undefined), the activity change, negative = cytotoxicity in the assay on PA-1 was -21.3% [at 11.6 µM]; in the assay with Tov-21-G, -3.13% [at 11.6 µM]; with Tov112D, -16.2% [at 11.6 µM].

(Values after PubChem BioAssay (NCATS).)
